# Data: PubChem BioAssay (NCATS)
# Unmarked numbers belong to inactive results. Inconclusive results are not listed. A call without a number means that no potency is given here. Activity calls are given as the source filed them. Unless noted, calls come from the whole dose curve; as a rule, active = well fitted curve in the direction sought with a large enough effect; inconclusive = small, poorly fitted or top-dose-only effect, or another doubt; inactive = no such curve, though single readings can be large; an effect the other way counts as inactive or inconclusive.
# Legend:
# [1] = molecular target: Cytochrome P450 3A4 (Homo sapiens) (UniProt P08684); test: qHTS Assay for Inhibitors and Substrates of Cytochrome P450 3A4 (AID 884); note: series mostly up to about 57 µM; nearly all actives have a fitted effect of over 50% in size
# Sequence of Cytochrome P450 3A4 (Homo sapiens) (P08684 whole entry, looked up): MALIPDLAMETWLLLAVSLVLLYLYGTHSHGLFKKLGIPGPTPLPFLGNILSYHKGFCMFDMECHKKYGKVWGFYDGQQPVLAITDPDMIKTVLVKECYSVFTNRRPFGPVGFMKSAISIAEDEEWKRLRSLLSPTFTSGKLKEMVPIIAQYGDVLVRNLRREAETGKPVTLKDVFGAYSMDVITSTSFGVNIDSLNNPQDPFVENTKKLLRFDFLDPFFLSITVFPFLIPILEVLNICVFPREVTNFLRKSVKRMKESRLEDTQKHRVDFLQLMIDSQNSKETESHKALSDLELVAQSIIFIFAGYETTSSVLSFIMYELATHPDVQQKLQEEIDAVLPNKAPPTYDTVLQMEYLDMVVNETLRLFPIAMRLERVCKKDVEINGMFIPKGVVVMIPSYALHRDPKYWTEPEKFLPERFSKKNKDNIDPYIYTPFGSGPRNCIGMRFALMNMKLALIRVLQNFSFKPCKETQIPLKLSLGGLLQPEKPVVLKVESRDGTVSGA
# How it was run: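 20 nM human CYP3A4 with 25 uM Luciferin-PPXE (at KM) in 200 mM KPO4, preincubated 10 min with compound; NADPH regeneration started a 60 min RT reaction. Luciferin detected by luminescence, normalized to 57 uM ketoconazole as full inhibition.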
# [2] = molecular target: Guanine nucleotide-binding protein G(i) subunit alpha-1 (Homo sapiens) (UniProt P63096); test: qHTS Assay for Inhibitors of RGS12 GoLoco Motif Activity (Green Fluorophore) (AID 879);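 note: negative values mean loss of peptide binding seen as reduced polarization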
# Sequence of Guanine nucleotide-binding protein G(i) subunit alpha-1 (Homo sapiens) (P63096 whole entry, looked up): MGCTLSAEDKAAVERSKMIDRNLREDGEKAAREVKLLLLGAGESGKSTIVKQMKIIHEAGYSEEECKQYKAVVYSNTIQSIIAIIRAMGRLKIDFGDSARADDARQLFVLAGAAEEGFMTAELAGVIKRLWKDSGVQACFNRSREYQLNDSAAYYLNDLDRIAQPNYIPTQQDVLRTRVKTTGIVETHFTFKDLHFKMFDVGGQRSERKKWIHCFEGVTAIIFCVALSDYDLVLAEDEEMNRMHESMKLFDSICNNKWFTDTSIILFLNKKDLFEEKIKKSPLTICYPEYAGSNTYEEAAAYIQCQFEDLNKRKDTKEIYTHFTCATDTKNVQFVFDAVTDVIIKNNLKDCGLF
# How it was run: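 Fluorescence polarization assay: 50 nM Gαi1 with 10 nM FITC-labeled RGS12 GoLoco peptide in 10 mM Tris pH 7.5, 150 mM NaCl, 0.1 mM GDP, 0.05% NP40, 10 min at room temperature with compound.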
# [3] = qHTS Assay for Identification of Small Molecule Agonists for Thrombopoietin (TPO) Signaling Pathway (AID 917)
# How it was run: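 IL-3-dependent murine pro-B Ba/F3 cells, stably transfected with human TPO receptor and GpIIb-promoter luciferase, are incubated 24 hrs at 37 C with test compound and 26 pM TPO; luciferase signal is read after 10 min at room temperature.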
# [4] = molecular target: Pyruvate kinase (Leishmania mexicana) (UniProt Q27686); test: qHTS Validation Assay for Inhibitors of Leishmania Mexicana Pyruvate Kinase (AID 945)
# Sequence of Pyruvate kinase (Leishmania mexicana) (Q27686 2-499 E452W): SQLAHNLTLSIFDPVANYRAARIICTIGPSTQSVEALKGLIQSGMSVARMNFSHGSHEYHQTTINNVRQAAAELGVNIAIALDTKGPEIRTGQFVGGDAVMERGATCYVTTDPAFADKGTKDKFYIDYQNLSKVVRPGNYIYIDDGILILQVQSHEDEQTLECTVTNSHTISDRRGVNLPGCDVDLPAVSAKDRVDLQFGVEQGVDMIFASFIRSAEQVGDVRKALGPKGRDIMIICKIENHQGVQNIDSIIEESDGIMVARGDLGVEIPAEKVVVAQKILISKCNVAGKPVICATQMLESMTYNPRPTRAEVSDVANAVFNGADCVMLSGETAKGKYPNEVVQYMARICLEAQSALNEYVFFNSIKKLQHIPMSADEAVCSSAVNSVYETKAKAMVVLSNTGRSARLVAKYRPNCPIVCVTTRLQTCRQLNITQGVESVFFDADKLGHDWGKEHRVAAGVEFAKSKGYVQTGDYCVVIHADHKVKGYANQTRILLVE
# How it was run: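 qHTS eight-point titrations against 0.2 nM LmPYK (E451W) in imidazole buffer pH 7.2 with 0.5 mM PEP, 0.1 mM ADP; 1 h, room temperature. Readout: PKLight luminescence, normalized to neutral DMSO wells.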
# [5] = molecular target: Cytochrome P450 3A4 (Homo sapiens) (UniProt P08684); test: qHTS Assay for Activators of Cytochrome P450 3A4 (AID 885); note: nearly all actives have a fitted effect of over 65% in size
# How it was run: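 Signal was normalized against complete inhibition by 57 uM ketoconazole. The reaction used 20nM CYP3A4 with 25uM Luciferin-PPXE, 10-min compound preincubation and a 60-min NADPH-supported step at RT.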
# [6] = molecular target: Cytochrome P450 2C19 (Homo sapiens) (UniProt P33261); test: qHTS Assay for Inhibitors and Substrates of Cytochrome P450 2C19 (AID 899); note: nearly all actives have a fitted effect of over 60% in size
# Sequence of Cytochrome P450 2C19 (Homo sapiens) (P33261 whole entry, looked up): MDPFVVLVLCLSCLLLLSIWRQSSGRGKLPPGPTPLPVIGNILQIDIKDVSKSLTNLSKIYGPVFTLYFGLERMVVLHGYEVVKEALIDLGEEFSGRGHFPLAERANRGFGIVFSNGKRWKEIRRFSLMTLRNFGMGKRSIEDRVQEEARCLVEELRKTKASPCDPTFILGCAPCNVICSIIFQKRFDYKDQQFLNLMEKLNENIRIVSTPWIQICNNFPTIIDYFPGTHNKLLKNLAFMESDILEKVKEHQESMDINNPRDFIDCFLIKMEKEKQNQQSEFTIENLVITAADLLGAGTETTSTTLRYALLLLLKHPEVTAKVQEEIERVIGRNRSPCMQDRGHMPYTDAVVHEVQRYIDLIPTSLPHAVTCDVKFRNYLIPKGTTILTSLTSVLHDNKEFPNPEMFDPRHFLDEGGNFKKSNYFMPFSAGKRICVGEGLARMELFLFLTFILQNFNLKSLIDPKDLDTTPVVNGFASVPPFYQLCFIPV
# How it was run: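 Luminescent read-out of luciferin formed from Luciferin-H EGE (10uM, equal to KM). Enzyme 5nM in 50mM KPO4; compound added, 10 min at 37C, then NADPH regenerating system for 60 min at 37C. Full inhibition defined by 57uM ketoconazole.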
# [7] = qHTS Assay for Identification of Small Molecule Antagonists for Thrombopoietin (TPO) Signaling Pathway (AID 918); conditions: TPO-dependent cell signaling reporter, antagonist mode; note: potency is the fitted concentration of half-maximal effect; nearly all actives have a fitted effect of over 60% in size
# How it was run: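 Murine Ba/F3 cells stably expressing human TPO receptor and a Glycoprotein IIb promoter–luciferase reporter were IL-3-starved overnight, treated with compounds plus TPO (26 pM final, its EC50) for 24 hrs at 37 C, then read by luminescence.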
# [8] = Confirmation and Secondary Assay for Modulators of Hemoglobin Beta Chain Splicing at IVS2 654 locus (AID 910);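 note: HeLa cells stably carrying EGFP split by mutant beta-globin IVS2-654 intron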
# How it was run: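 HeLa cells stably expressing EGFP interrupted by β-globin IVS2-654 intron, seeded overnight in Opti-MEM/2% FCS, then treated 2 days at 37 °C. Restored splicing read as total peak GFP intensity per well by laser scanning cytometry (488 nm excitation, 500–520 nm emission); 500 nM antisense PNA as control.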
# [9] = qHTS Assay for Identification of Small Molecule Agonists for Hypoxia Response Element Signaling Pathway (AID 914; active = well fitted activation curve with a large enough effect in the signal ratio, with a control signal flat, not every such curve was filed as active; the % refers to the signal ratio); conditions: ME-180 (cervical carcinoma) HRE-bla reporter, beta-lactamase ratio, CoCl2, 17 h; hits give high values
# How it was run: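 Positive modulation of EC50 CoCl2-induced hypoxia response element signaling is measured in ME-180 cells with a beta-lactamase reporter. Compounds are titrated, incubation runs 17 hours, and %Activity derives from the blue/green ratio.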
# [10] = Confirmation and Secondary Assay for Modulators of Hemoglobin Beta Chain Splicing at IVS2 705 locus (AID 930);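 note: HeLa cells stably expressing the EGFP-705 splicing reporter; GFP fluorescence per well restored by corrected splicing of the IVS2-705 intron in EGFP; series mostly up to about 46 µM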
# How it was run: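 First, HeLa EGFP-705 cells are seeded at 500/well in Optimem with 2% FCS and left overnight. Next, compound or DMSO is added for 2 days. Finally wells are laser-scanned and total peak GFP intensity scored.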
# [11] = molecular target: Cytochrome P450 2D6 (Homo sapiens) (UniProt P10635); test: qHTS Assay for Inhibitors and Substrates of Cytochrome P450 2D6 (AID 891); note: potency is the fitted concentration of half-maximal effect; nearly all actives have a fitted effect of over 60% in size
# Sequence of Cytochrome P450 2D6 (Homo sapiens) (P10635 whole entry, looked up): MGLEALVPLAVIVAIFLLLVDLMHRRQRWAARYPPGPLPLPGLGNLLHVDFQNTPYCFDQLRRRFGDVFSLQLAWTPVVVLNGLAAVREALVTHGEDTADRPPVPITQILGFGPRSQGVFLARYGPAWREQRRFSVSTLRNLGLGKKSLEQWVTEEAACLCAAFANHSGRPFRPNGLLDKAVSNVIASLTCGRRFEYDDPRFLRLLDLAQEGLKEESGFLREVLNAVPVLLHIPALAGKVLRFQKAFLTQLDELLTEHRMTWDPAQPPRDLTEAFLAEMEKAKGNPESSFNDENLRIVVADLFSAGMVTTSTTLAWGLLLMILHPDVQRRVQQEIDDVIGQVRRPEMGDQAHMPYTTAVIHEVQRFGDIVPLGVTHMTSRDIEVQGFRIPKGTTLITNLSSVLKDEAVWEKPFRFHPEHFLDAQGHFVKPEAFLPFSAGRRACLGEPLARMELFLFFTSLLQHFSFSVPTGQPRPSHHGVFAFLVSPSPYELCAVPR
# How it was run: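 Human CYP2D6 (5 nM) with 30 uM Luciferin-ME EGE (at Km) in 100 mM KPO4, compound preincubated 10 min, then NADPH regeneration system for 60 min at room temperature. Luciferin read by luminescence; normalized to 1.43 uM quinidine.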
compound,measurement,setting,value
OC[C@H]1O[C@@H](O[C@@H]2[C@@H](CO)O[C@](O)(CO)[C@H]2O)[C@H](O)[C@@H](O)[C@H]1O,Potency,[1],inactive
CC(C)NC[C@H](O)c1ccc(O)c(O)c1,outcome,[2],inactive
same,outcome,[3],inactive
same,outcome,[4],inactive
NC1CCN(c2cccc(Cl)n2)CC1,outcome,[2],inactive
same,outcome,[3],inactive
same,outcome,[4],inactive
CC1=C(CC(=O)O)c2cc(F)ccc2/C1=C\c1ccc(S(C)(=O)=O)cc1,outcome,[2],inactive
same,outcome,[5],inactive
same,Potency,[6],inactive
same,outcome,[3],inactive
same,outcome,[4],inactive
OCc1cc(C(O)CNCCCCCCOCCCCc2ccccc2)ccc1O (centres undefined),outcome,[2],inactive
same,Potency,[7],10000 nM (active)
same,outcome,[4],inactive
O=c1cc[nH]c(=S)[nH]1,Potency,[1],inactive
same,outcome,[8],inactive
C[C@]12CC[C@@H]3c4ccc(O)cc4CC[C@H]3[C@@H]1CCC2=O,outcome,[2],inactive
same,outcome,[3],inactive
same,outcome,[4],inactive
CCn1cc(C(=O)O)c(=O)c2cnc(N3CCNCC3)nc21,Potency,[1],inactive
same,outcome,[8],inactive
CCCCCCCCCCCCCCCC(=O)NCCO,outcome,[2],inactive
same,outcome,[3],inactive
same,outcome,[4],inactive
CCC(=O)c1ccc(O)cc1,activation,[9],5.29%
O=C(Oc1ccccc1C(=O)O)c1ccccc1O,Potency,[1],inactive
same,outcome,[8],inactive
same,Potency,[10],inactive
CC(C)(C(=O)O)c1ccc(C(O)CCCN2CCC(C(O)(c3ccccc3)c3ccccc3)CC2)cc1 (centres undefined),outcome,[8],inactive
CCCCN(CCCC)CCCOC(=O)c1ccc(N)cc1,outcome,[5],inactive
same,Potency,[11],6.3 nM (active)
same,outcome,[8],inactive
CCN(CC)C(C)CN1c2ccccc2Sc2ccccc21 (centres undefined),outcome,[5],inactive
same,outcome,[8],inactive
same,Potency,[10],inactive
CCN(CC)CCCC(C)Nc1c2ccc(Cl)cc2nc2ccc(OC)cc12 (centres undefined),outcome,[5],inactive
CC1(C)OC(=O)NC1=O,Potency,[1],inactive
same,outcome,[8],inactive
NC(=O)NC(=O)Cc1ccccc1,Potency,[1],inactive
same,outcome,[8],inactive
Cc1ncc([N+](=O)[O-])n1CC(O)CCl (centres undefined),activation,[9],4.13%
CN1CCOC(c2ccccc2)c2ccccc2C1 (centres undefined),outcome,[8],inactive
COc1ccc2c(c1)C(=O)N(CCc1ccc(S(=O)(=O)NC(=O)NC3CCCCC3)cc1)C(=O)C2(C)C,outcome,[5],inactive
CC(CN(C)C)CN1c2ccccc2CCc2ccccc21 (centres undefined),outcome,[5],inactive
same,outcome,[8],inactive
CC1=C(CC(=O)O)c2cc(F)ccc2/C1=C\c1ccc(S(C)=O)cc1 (centres undefined),outcome,[8],inactive
same,outcome,[3],inactive
same,outcome,[4],inactive
CNCC(O)c1ccc(O)c(O)c1 (centres undefined),outcome,[8],inactive
CN(C)CC[C@@H](c1ccc(Cl)cc1)c1ccccn1,Potency,[1],inactive
same,outcome,[8],inactive
Cn1cc[nH]c1=S,outcome,[8],inactive
CSc1ccc2c(c1)N(CCC1CCCCN1C)c1ccccc1S2 (centres undefined),outcome,[8],inactive
CN(C)CCOC(C)(c1ccccc1)c1ccccn1 (centres undefined),Potency,[1],inactive
same,outcome,[8],inactive
O=C(CCCN1CCN(c2ccccn2)CC1)c1ccc(F)cc1,Potency,[1],inactive
same,outcome,[8],inactive
same,Potency,[10],inactive
Cc1ccc(C(C)C)cc2c(C)ccc1-2,Potency,[1],inactive
same,outcome,[8],inactive
same,Potency,[10],inactive
CCCCN1CCCC[C@H]1C(=O)Nc1c(C)cccc1C,outcome,[5],inactive
same,Potency,[11],501 nM (active)
CC1=C(/C=C/C(C)=C/C=C/C(C)=C/C(=O)O)C(C)(C)CCC1,outcome,[5],inactive
CSc1ccc2c(c1)C(N1CCN(C)CC1)Cc1ccccc1S2 (centres undefined),outcome,[8],inactive
same,Potency,[10],inactive
NS(=O)(=O)c1cc2c(cc1C(F)(F)F)NC(Cc1ccccc1)NS2(=O)=O (centres undefined),outcome,[8],inactive
CNCCC(Oc1ccc(C(F)(F)F)cc1)c1ccccc1 (centres undefined),outcome,[8],inactive
Nc1ccc(S(=O)(=O)NC(=O)c2ccccc2)cc1,Potency,[1],inactive
same,outcome,[8],inactive
O=C(O)c1ccccc1O,Potency,[1],inactive
same,outcome,[8],inactive
same,Potency,[10],inactive
Nc1ccc(S(=O)(=O)Nc2ccc(Cl)nn2)cc1,Potency,[1],inactive
same,outcome,[8],inactive
OCC(O)CN1CCN(c2ccccc2)CC1 (centres undefined),Potency,[1],inactive
same,outcome,[8],inactive
same,Potency,[10],inactive
